# This excerpt belongs to a sample that is enriched for hits.
# NOMO-1 viab: STK33 inhibitor candidate reducing NOMO-1 cell viability. NOMO-1 AML viability, CellTiter-Glo luminescence, 72 h. AID 2330. hit rate 7.5% among 37,000. inhibition, % (concentration not given with the values); in the data active = inhibition above about 80%
# STK33 inh: inhibitors of human STK33 kinase | Q9BYT3 | ADP-Glo luminescence, MBP substrate | inhibition, % at 12.5 µM | hit rate 0.44% among 27,000; in the data active = inhibition above about 20%
# Target sequence (Q9BYT3 whole entry, looked up): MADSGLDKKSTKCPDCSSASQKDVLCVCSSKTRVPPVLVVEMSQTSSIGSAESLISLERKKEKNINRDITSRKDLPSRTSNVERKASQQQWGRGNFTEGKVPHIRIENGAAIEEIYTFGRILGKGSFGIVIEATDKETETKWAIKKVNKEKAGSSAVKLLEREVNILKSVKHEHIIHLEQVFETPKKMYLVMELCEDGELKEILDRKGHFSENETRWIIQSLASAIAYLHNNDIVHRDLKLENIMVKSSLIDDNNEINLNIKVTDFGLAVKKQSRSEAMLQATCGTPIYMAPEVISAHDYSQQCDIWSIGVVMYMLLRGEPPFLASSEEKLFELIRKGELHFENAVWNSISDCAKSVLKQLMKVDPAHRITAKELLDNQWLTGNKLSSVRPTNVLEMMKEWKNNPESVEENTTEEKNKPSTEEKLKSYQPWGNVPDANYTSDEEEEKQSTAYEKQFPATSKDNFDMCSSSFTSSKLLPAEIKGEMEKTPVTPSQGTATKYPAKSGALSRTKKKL
# PD-1 reversal: reversal of PD-1 mediated T-cell inhibition; 29,000 tested, under 10 active; primary human CD4 T cells, PD-L1 beads, CellTiter-Glo 96 h; AID 2316; activation, % (test concentration not listed); call rule not given here;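 note: 0% = median vehicle wells and 100% = positive control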
# Starred values were filed as active, the others as inactive; . = not tested or not shown.
SMILES,NOMO-1 viab,STK33 inh,PD-1 reversal
CC(C)NC(=O)Nc1ccc2c(c1)C(=O)N([C@H](C)CO)C[C@@H](C)[C@H](CN(C)Cc1ccc(-c3ccccc3)cc1)O2,83.6*,.,-1.6
COc1ccc(NC(=O)Nc2ccc3c(c2)C(=O)N([C@@H](C)CO)C[C@H](C)[C@H](CN(C)Cc2ccncc2)O3)cc1,102.9*,-6.3,0.8
CC(=O)c1cccc(N(CC(=O)Nc2ccc(C)cc2)S(C)(=O)=O)c1,0.8,-1.1,.
Cn1c(/C=C/C=C/N2CCCC2)nc2ccccc2c1=O,120.5*,1.7,-1.5
C[C@@H]1CN([C@H](C)CO)C(=O)c2cccc(NC(=O)Nc3ccc(C(F)(F)F)cc3)c2O[C@@H]1CN(C)Cc1ccc(C(=O)O)cc1,0.6,.,0.7
COc1ccccc1NC(=O)CNS(=O)(=O)c1ccc(C)cc1,-4.4,-4.7,-0.9
Cc1cccc(OCC(=O)Nc2cccc(C(=O)O)c2C)c1,0.8,1.0,.
C[C@@H]1CN([C@H](C)CO)C(=O)c2cccc(NC(=O)Nc3ccccc3)c2O[C@H]1CN(C)Cc1ccc(Cl)c(Cl)c1,106.4*,.,-5.1
CCOc1ccc(NC(=O)CSc2nc(N)c3c4c(sc3n2)COC(C)(C)C4)cc1,-2.1,2.0,.
CC(C)C1Cc2c(sc3nc(SCC(=O)Nc4ccc(Cl)cc4Cl)nc(N)c23)CO1 (stereo not drawn),37.6,2.1,-1.8
CC(=O)O[C@@](C)(C(=O)/C=C/C(C)(C)O)[C@H]1[C@H](O)C[C@@]2(C)[C@@H]3CC=C4[C@@H](C=C(O[C@@H]5O[C@H](CO)[C@@H](O)[C@H](O)[C@H]5O[C@@H]5O[C@@H](C)[C@H](O)[C@@H](O)[C@H]5O)C(=O)C4(C)C)[C@]3(C)C(=O)C[C@]12C,.,-2.6,.
C[C@H]1CN([C@@H](C)CO)C(=O)c2cccc(NC(=O)NC3CCCCC3)c2O[C@H]1CN(C)Cc1ccc(Oc2ccccc2)cc1,10.8,.,-2.2
CC(=O)Oc1ccc2occ(C(=O)c3ccc(Br)s3)c2c1,41.3,.,-1.1
CC12CCC(C(=O)NCCN3CCOCC3)(OC1=O)C2(C)C (stereo not drawn),1.0,0.2,0.8
O=C(Cn1cnc2ccccc2c1=O)Nc1cccc(Cl)c1Cl,8.6,3.0,.
C[C@@H]1CN([C@@H](C)CO)C(=O)c2cc(NC(=O)Nc3ccccc3)ccc2O[C@@H]1CN(C)Cc1ccc(-c2ccccc2)cc1,113.8*,2.1,-4.9
C[C@@H]1CN([C@@H](C)CO)C(=O)c2cccc(NC(=O)Nc3ccccc3)c2O[C@H]1CN(C)Cc1ccc(-c2ccccc2)cc1,92.9*,.,-4.6
O=C(NCCNC(=O)c1ccccc1[N+](=O)[O-])c1ccc(F)cc1,7.3,1.1,0.1
COc1ccc2c(c1)c(C(=O)ON1C(=O)CCC1=O)c(C)n2C1CC1,-1.4,.,-0.5
CC(C)NC(=O)Nc1ccc2c(c1)C(=O)N([C@H](C)CO)C[C@@H](C)[C@H](CN(C)Cc1ccc(C(=O)Nc3ccccc3N)cc1)O2,15.3,.,1.8
CCc1ccc(NC(=O)CN(C)S(=O)(=O)c2ccc3ccccc3c2)cc1,26.3,5.7,-0.2
C[C@@H]1CN([C@H](C)CO)C(=O)c2cc(NC(=O)Nc3ccc(F)cc3)ccc2O[C@H]1CN(C)Cc1ccc2c(c1)OCO2,-6.3,-0.3,1.9
C[C@H]1CN([C@@H](C)CO)C(=O)c2cc(NC(=O)Nc3ccccc3)ccc2O[C@H]1CN(C)Cc1ccc2c(c1)OCO2,92.0*,-0.8,5.8
COC(=O)COc1cccc(NC(=O)c2cc(OC)cc(OC)c2)c1,108.6*,-3.1,-0.2
COc1ccc(S(=O)(=O)N(C)C[C@H]2Oc3ccc(NC(=O)Nc4ccc(C(F)(F)F)cc4)cc3CC(=O)N([C@@H](C)CO)C[C@@H]2C)cc1,5.9,-4.5,0.0
SMILES,NOMO-1 viab,STK33 inh,PD-1 reversal
Cc1c(Br)sc2sc(-c3ccnc(SCC(=O)NC(C)C)n3)c(C)c12,114.9*,.,0.2
C[C@@H]1CCCCO[C@H](CN(C)Cc2ccc(C(=O)Nc3ccccc3N)cc2)[C@@H](C)CN([C@H](C)CO)C(=O)c2cc(NS(=O)(=O)c3ccc(Cl)cc3)ccc2O1,126.6*,.,0.0
N#CCCSc1nnc(-c2cccnc2)n1Cc1ccccc1,-9.6,-0.5,0.8
COc1ccc(OC)c(NC(=O)CSc2nnc(C)s2)c1,-2.3,-0.4,2.3
C[C@H](CO)N1C[C@H](C)[C@@H](CN(C)Cc2ccncc2)Oc2ccc(NC(=O)Nc3ccc(C(F)(F)F)cc3)cc2C1=O,20.5,.,.
C[C@@H]1CN([C@@H](C)CO)C(=O)Cc2cc(NS(=O)(=O)c3ccc(Cl)cc3)ccc2O[C@@H]1CN(C)Cc1ccc(Cl)c(Cl)c1,123.8*,0.6,-1.6
COC(=O)COc1cccc(NC(=O)c2ccc(Cl)cc2)c1,113.6*,-1.3,.
COc1ccc(S(=O)(=O)Nc2ccc3c(c2)C(=O)N([C@@H](C)CO)C[C@H](C)[C@H](CN(C)Cc2ccc(Cl)c(Cl)c2)O3)cc1,93.0*,.,-0.1
COc1ccc(CCC(=O)CCc2ccc(OC)cc2)cc1,16.2,.,-0.8
COC(=O)CCSc1nc(SC)nc2sc3c(c12)CC(C)(C)OC3,18.1,2.4,.
O=C(CC1(O)C(=O)Nc2ccc(F)cc21)c1ccco1 (stereo not drawn),38.1,-1.5,1.4
Cc1cc(NC(=O)CSc2nc3ccccc3[nH]2)ccc1Cl,44.7,0.3,.
COc1cc(C)c2c(c1)CCC1C2CCC2(C)C(O)CCC12 (stereo not drawn),91.4*,.,-1.1
C[C@H]1CN([C@@H](C)CO)C(=O)Cc2cc(NC(=O)Nc3ccc(C(F)(F)F)cc3)ccc2O[C@H]1CN(C)S(=O)(=O)c1cn(C)cn1,125.3*,-0.3,-0.4
CC(Oc1ccccc1)C(=O)O (stereo not drawn),32.4,.,-0.1
Cc1ccccc1Cn1cc(NC(=O)C2CC(c3ccc(Cl)cc3)=NO2)cn1 (stereo not drawn),2.6,0.3,1.7
C[C@H](CO)N1C[C@H](C)[C@@H](CN(C)CC2CCCCC2)Oc2c(NC(=O)C3CCCCC3)cccc2C1=O,95.8*,.,.
CCCC[C@@H](C)/C=C(C)/C=C(\C)C(=O)NC1=C[C@@](O)(/C=C/C=C/C=C/C(=O)NC2C(=O)CCC2=O)[C@@H]2O[C@@H]2C1=O,141.8*,-2.8,-57.1
C[C@@H]1CN([C@@H](C)CO)C(=O)c2cccc(NC(=O)c3ccc(-c4nccs4)cc3)c2O[C@H]1CN(C)Cc1ccc(C(=O)Nc2ccccc2N)cc1,126.1*,.,-0.7
C[C@@H]1CN([C@@H](C)CO)C(=O)c2cc(NC(=O)Nc3ccccc3)ccc2O[C@@H]1CN(C)Cc1ccc(C(F)(F)F)cc1,97.5*,1.5,-1.0
COc1ccc(S(=O)(=O)Nc2ccc3c(c2)CC(=O)N([C@H](C)CO)C[C@@H](C)[C@H](CN(C)Cc2ccc(-c4ccccc4)cc2)O3)cc1,72.0,5.1,-3.4
CC(C)(C)C(=O)CSc1nnc(-c2ccncc2)n1-c1ccc(Br)cc1,32.0,-3.1,-0.6
CCOC(=O)c1c(NC(=O)c2cc(S(=O)(=O)N3CCOCC3)ccc2OC)sc2c1CCC2,33.7,7.4,0.3
CC(C)n1cnc2c(NCc3ccccc3)nc(NCCCO)nc21,.,.,2.4
O=C(CSc1nnc(-c2ccco2)n1-c1cccc2ccccc12)Nc1ccc(C(=O)O)cc1,6.5,-1.0,0.3
SMILES,NOMO-1 viab,STK33 inh,PD-1 reversal
COc1cc(C)c(C(=O)Oc2cc(C)c(C(=O)Oc3cc(C)c(C(=O)NC(C)C(=O)O)c(O)c3)c(O[C@@H]3O[C@H](CO)[C@@H](O)[C@H](O)[C@H]3OC(C)=O)c2)c(O)c1 (stereo partly drawn),.,-8.7,.
Cc1c(NC(=O)COc2ccc(I)cc2)cccc1C(=O)O,28.1,-7.2,0.7
C=CCNC1=C2C[C@@H](C)C[C@H](OC)[C@H](O)[C@@H](C)/C=C(\C)[C@H](OC(N)=O)[C@@H](OC)C=C/C=C(/C)C(=O)NC(=CC1=O)C2=O,119.0*,0.3,.
C[C@@H]1CN([C@H](C)CO)C(=O)Cc2cc(NC(=O)Nc3ccc(C(F)(F)F)cc3)ccc2O[C@H]1CN(C)S(=O)(=O)c1ccccc1,16.8,7.6,2.3
CSc1n[nH]c(=O)n1-c1ccc2c(c1)OCCO2,-7.4,.,0.1
CC1(C)CC(n2c(SCC(=O)c3ccc(Cl)cc3)nc3ccccc3c2=O)CCO1 (stereo not drawn),.,0.3,.
CCn1c(SCC(=O)Nc2ccc([N+](=O)[O-])cc2C)nnc1-c1ccc(Cl)cc1,12.9,3.1,-0.8

# Bioassay records as filed in PubChem.
